S2 tox: viability counter-screen for ATXN expression inhibitors; S2 cells (HEK-293 line with an ATXN2-luciferase reporter) viability, CellTiter-Fluor protease fluorescence, 24 h; Potency, µM (highest dose often 56.7 µM), most hits filed as cytotoxic; hit rate 0.49% among 400,000; AID 651635; also: potency is read from the fitted curve at half-maximal effect; nearly all actives have a fitted effect of over 40% in size
ATXN2 expr inh: ATXN2 expression inhibition. HEK-293 ATXN2-luciferase reporter, luminescence, 24 h. Potency, µM (top dose mostly 57 µM), without a hit: top-dose activity change, negative = inhibition, actives largely listed as inhibitors. hit rate 0.72% among 360,000. AID 1745845; also: potency is read from the fitted curve at half-maximal effect; % is scaled to controls: 0 for no effect and ±100 for the full control effect; nearly all actives have a fitted effect of over 55% in size
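ATXN2-luciferase reporter cells (luciferase flanked by upstream and downstream ATXN2 gene portions) were treated 24 h at 37 °C with compounds at up to 57 uM. SteadyGlo luminescence gave expression; GF-AFC fluorescence gave viability.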
USP2a block: inhibitors of human ubiquitin-specific protease USP2a. USP2 core, Ub-CHOP2 coupled fluorogenic reporter, 485/531. AID 463254. hit rate 0.01% among 330,000. O75604. Potency, µM (top dose mostly 38.3 µM), inactives show top-dose activity change, negative = inhibition, usual class: inhibitors;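 also: potency is read from the fitted curve at half-maximal effect; plate controls were DMSO wells for no effect and full inhibition by NEM control for full effect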
Target sequence (O75604 whole entry, looked up): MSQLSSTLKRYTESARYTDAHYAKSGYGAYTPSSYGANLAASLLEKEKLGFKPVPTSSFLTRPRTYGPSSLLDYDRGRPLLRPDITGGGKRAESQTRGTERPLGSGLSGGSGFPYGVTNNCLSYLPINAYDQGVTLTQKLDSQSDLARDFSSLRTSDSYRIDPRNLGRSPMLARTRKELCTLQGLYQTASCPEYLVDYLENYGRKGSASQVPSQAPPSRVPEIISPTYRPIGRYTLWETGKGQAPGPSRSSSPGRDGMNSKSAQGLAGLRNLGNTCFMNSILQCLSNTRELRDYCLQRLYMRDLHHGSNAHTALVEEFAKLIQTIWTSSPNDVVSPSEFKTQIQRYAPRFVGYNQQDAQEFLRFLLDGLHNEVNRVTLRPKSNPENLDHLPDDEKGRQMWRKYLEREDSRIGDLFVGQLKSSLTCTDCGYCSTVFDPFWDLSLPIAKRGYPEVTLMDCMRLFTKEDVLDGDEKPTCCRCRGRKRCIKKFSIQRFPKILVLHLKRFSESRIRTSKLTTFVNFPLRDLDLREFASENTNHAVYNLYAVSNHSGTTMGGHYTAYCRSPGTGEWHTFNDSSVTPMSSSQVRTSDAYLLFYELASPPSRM
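Cell-free coupled assay: 10nM USP2 core preincubated 30min RT with compound in Tris-HCl pH 8.0/CaCl2/CHAPS buffer, then 25nM Ub-CHOP2 and 25nM reporter substrate; fluorescence (Ex 485/Em 531) read after 60min RT, normalized to NEM inhibition, concentration-response curves fitted.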
USP1-UAF1 inh: inhibitors of human USP1/UAF1 deubiquitinase | hit rate 0.23% among 390,000 | O94782 | recombinant USP1/UAF1, Ub-Rhodamine cleavage fluorescence | AID 743255 | Potency, µM (top dose mostly 57.1 µM), without a hit: at the top dose activity change, negative = inhibition, most hits filed as inhibitors; also: potency is read from the fitted curve at half-maximal effect; % is scaled to controls: 0 for no effect and ±100 for the full control effect; nearly all actives have a fitted effect of over 60% in size
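Step one: compound is pinned into 1nM USP1/UAF1 in HEPES pH 7.8 buffer with TCEP. Step two: 15 min room-temperature incubation. Step three: Ub-Rho (150nM final) starts cleavage, tracked by fluorescence over six one-minute reads.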
IL1B secr inh: inhibitors of inflammasome signaling (IL-1 beta secretion); THP-1 LPS/ATP IL-1B secretion, AlphaLISA, 16 h; active compounds read low; activity change, % at 57.5 µM; hit rate 4.7% among 360,000; in the data active = activity change below about -50%; inconclusive = mostly about -30% to -49%; also: % is scaled to controls: 0 for no effect and ±100 for the full control effect
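THP-1 cells pretreated 1 hr with compounds (up to 57.5 uM final), then stimulated with LPS (250 ng/mL final) plus ATP (1.25 mM final); secreted IL-1B measured by AlphaLISA after 16 hr, decreased signal indicating inhibition.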
* = called active by the depositor; i = inactive; ? = inconclusive; . = no result shown; ! = not confirmed by another sample; [ ] = dose if it differs, or a comment. In the library only some 4.8% were active in any assay of this set; here they are far more common. Unless noted, calls follow the shape of the dose curve; as a rule, active = well fitted curve in the direction sought with a large enough effect; inconclusive = small, poorly fitted or top-dose-only effect, or another doubt; inactive = no such curve, though single readings can be large; an effect the other way counts as inactive or inconclusive.

SMILES	S2 tox	ATXN2 expr inh	USP2a block	USP1-UAF1 inh	IL1B secr inh
O=C1C=C2C=C[C@@H]3CC2(O1)[C@H]1CCCCN31	i	1%	2%	-28%	-96*
CC(Cc1cnccn1)NCc1c(C(=O)N2CCCCCCC2)nc2ccc(Cl)cn12 (centres undefined)	i	6%	0%	-12%	-15
CCC(=O)OC1(c2ccccc2)CCN(C)CC1	i	-12%[116 µM]	.	.	.
CCC(C)(C)n1nnnc1C(c1cccs1)N1CC=C(c2ccc(F)cc2)CC1 (centres undefined)	i	4%	-7%	-17%	-67*
CSCCC(c1nnnn1Cc1ccccc1)N1CCC(n2c(=O)[nH]c3ccccc32)CC1 (centres undefined)	14µM*	?	.	.	-22
CCC(=O)Nc1ccccc1	i	5%	0%	-5%	0
CN(C)CCc1c[nH]c2cccc(OP(=O)(O)O)c12	i	-5%[116 µM]	.	.	.
C[C@]12CCC(OC(=O)CCC(=O)O)CC1=CCC1C2CC[C@]2(C)C(=O)CCC12 (some centres undefined)	i	8%	1%	-31%	-8
O=C(NCCc1ccc(F)cc1)C(=O)NCC(c1cccs1)S(=O)(=O)c1ccc(Cl)cc1 (centres undefined)	?	?	.	-13%	.
CC(C)(O)C(=O)Nc1ccc([N+](=O)[O-])c(C(F)(F)F)c1	i	-4%	1%	-26%	23
CCOC(=O)N1CCN(C(=O)Cn2ncc3c4ccccc4n(Cc4ccc(F)cc4)c3c2=O)CC1	?	?	.	5%	.
NC1CC1c1ccccc1 (centres undefined)	.	2%	.	.	.
CCN(CCO)CCn1c(Cc2ccccc2)nc2c1c(=O)n(C)c(=O)n2C	i	-2%	.	.	.
Cc1ccc(Cn2cccc(C(=O)Nc3ccc4c(c3)OCCO4)c2=O)cc1	i	25%	.	-16%	.
CN1CCN(c2ccc(/C=C3\C(=O)NC(=S)N(c4cccc(Br)c4)C3=O)o2)CC1	?	-18%	24%	32µM*	-13
COc1ccc(-c2nc3ccccc3c(=O)n2-c2ccc(OC)cc2)cc1	i	-16%	-1%	-14%	7
O=c1[nH]c2ccccc2n1C1CCN(C(CCc2ccccc2)c2nnnn2C2CCCCC2)CC1 (centres undefined)	.	14µM*	.	.	-61*
CCOc1cc2c(cc1OCC)-n1cccc1C(c1ccc(OC)cc1)NC2 (centres undefined)	i	-13%	-14%	-29%	-63*
CN1CCN(c2ccc([N+](=O)[O-])c3no[n+]([O-])c23)CC1	.	2.4µM*!	?	110%	-101*
Fc1ccccc1CCNCc1cccc2ccccc12	i	-9%	1%	-14%	-21
CCN[C@@H](C)Cc1ccccc1	i	12%[116 µM]	.	.	.
CCCCn1c(O)c(C(C)=NCCc2c[nH]c3ccccc23)c(=O)[nH]c1=O	i	-26%	-6%	-24%	-9
COc1ccc(CCNc2nccn(-c3ccc(C)c(C)c3)c2=O)cc1OC	?	0%	.	-16%	.
O=C(Cn1c(=O)oc2cc(S(=O)(=O)N3CCCC3)ccc21)Nc1cccc(C(F)(F)F)c1	?	-9%	-7%	-19%	4
COCCO[C@H]1CC[C@@]2(C)C(=CCC3C2CC[C@@]2(C)C3CC[C@]2(C)O)C1 (some centres undefined)	i	-15%	-2%	?	-72*
SMILES	S2 tox	ATXN2 expr inh	USP2a block	USP1-UAF1 inh	IL1B secr inh
COc1ccc(CCNC(=O)c2ccc3c(c2)CCN3S(=O)(=O)c2ccc(C)cc2)cc1OC	?	-12%	.	-26%	.
Cc1cc(C=C2C(=O)NC(=S)NC2=O)c(C)n1C1CCCC1	i	8%	1%	-19%	-53*
CC(CNC(=O)c1ccc(CSc2nc3ccncc3n2Cc2ccc(F)cc2)cc1)c1ccccc1 (centres undefined)	?	-26%	.	?	.
c1ccc(Nc2ccc(Nc3ccccc3)cc2)cc1	i	-7%	-1%	-2%	-25
CCC(c1nnnn1C(C)(C)C)N1CCC2(CC1)C(=O)NCN2c1ccccc1 (centres undefined)	?	-7%	.	.	28
O=C1NC(=O)C(=Cc2c(Cl)cccc2Cl)C(=O)N1	i	-15%	.	-10%	-58*
COc1ccc2c(c1OC)CN1CCc3cc4c(cc3[C@H]1C2)OCO4	?	-2%	-1%	?	-4
Cc1[nH]c2ccccc2c1CCNCc1cccnc1	i	6%	3%	-26%	-5
Nc1c2c(nc3sc4c(c13)CCCC4)CCCC2	?	?	-2%	-18%	-88*
COc1ccc2c(C(=O)c3ccc(Cl)cc3)c(C)n(CC(=O)O)c2c1	i	11%	.	.	.
O=[N+]([O-])c1ccc(N(CCO)CCO)c2c1no[n+]2[O-]	.	.	.	52%	-103*
COc1ccc(NC2Oc3cc4c(cc3C(c3cc(OC)c(OC)c(OC)c3)C2C)OCO4)cc1 (centres undefined)	i	-10%	.	-3%	-64*
Cc1ccccc1-[n+]1c(-c2ccccc2)cc(-c2ccccc2)cc1-c1ccccc1	13µM*	?	1%	-12%	-90*
CC1(C)CC/C(=C/c2ccc(Cl)cc2)C1(O)Cn1cncn1 (centres undefined)	i	-9%[116 µM]	.	.	.
CCC(=O)O[C@@H]1C=C2CCC3C(CCC4(C)C3CC[C@@H]4OC(=O)CC)C2CC1 (some centres undefined)	i	0%	.	.	.
FC(F)(F)c1cccc(C2NCc3ccccc3-n3cccc32)c1 (centres undefined)	i	-16%	-2%	-34%	-88*
CC(N)Cc1c[nH]c2ccc(OCc3cccs3)cc12 (centres undefined)	i	-17%	.	-22%	-59*
COc1cccc(CN2CCc3nc(N4CCN(c5ncccn5)CC4)ncc3C2)c1	?	?	.	-8%	.
CC(C)N(CCNC(=O)CN1CCCC1=O)C(C)C	.	0%	.	.	.
CN1C(=O)/C(=C/C=C/c2ccco2)C(=O)NC1=S	i	3%	16%	?	0
CCCCCCC(C)(C)c1ccc([C@@H]2C[C@H](O)CC[C@H]2CCCO)c(O)c1	10µM*	14µM*	-18%	8%	-67*
C[C@@H]1CN([C@H](C)CO)C(=O)CCCn2nncc2CO[C@@H]1CN(C)C(=O)Nc1ccc(N2CCCCC2)cc1	?	9%	.	-28%	20
